Test results: PubChem BioAssay AID1159580 (chemical genetic matrix, 2015)
Screen size: about 5,500 compounds; about 2,000 (36%) were called active. Another 18% or so got no clear call; they are omitted. Rule as the data show it: active = normalized growth mostly below about 0.91 (no sharp cut-off); inconclusive = no clear call, values can overlap the other calls; inactive = mostly above about 0.92. The list shows a part of the results.

Test: chemical genetic growth profiling, strain panel (AID 1159580);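 also: tested at 20 µM; growth read once vehicle control cultures reached saturation at 30 °C; 1 = growth at the plate median or of vehicle wells; lower values mean less growth of the strain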
Settings: growth OD
[1] = S. cerevisiae deletion strains, locus YAL013W, strain DEP1, stronger effect = lower value
[2] = S. cerevisiae deletion strains, locus YDR150W, strain NUM1, stronger effect = lower value
[3] = S. cerevisiae deletion strains, locus YGR078C, strain PAC10, stronger effect = lower value
[4] = S. cerevisiae deletion strains, locus YNL322C, strain KRE1, stronger effect = lower value
[5] = S. cerevisiae deletion strains, locus YPL055C, strain LGE1, stronger effect = lower value

Measured: normalized growth

Cc1noc(C)c1C(=O)N1CCN(c2ncc(C(F)(F)F)cc2Cl)CC1
inactive: [1] 0.994 | S. cerevisiae deletion strains, locus YBR229C, strain ROT2, stronger effect = lower value 0.988 | S. cerevisiae deletion strains, locus YCL061C, strain MRC1, stronger effect = lower value 0.993 | S. cerevisiae deletion strains, locus YDL101C, strain DUN1, stronger effect = lower value 0.977 | [2] 0.897 | S. cerevisiae deletion strains, locus YEL061C, strain CIN8, stronger effect = lower value 0.975 | [3] 0.994 | S. cerevisiae deletion strains, locus YHR030C, strain SLT2, stronger effect = lower value 1.07 | S. cerevisiae deletion strains, locus YHR087W, strain rtc3, stronger effect = lower value 0.975 | S. cerevisiae deletion strains, locus YJR043C, strain POL32, stronger effect = lower value 0.998 | S. cerevisiae deletion strains, locus YJR075W, strain HOC1, stronger effect = lower value 0.972 | S. cerevisiae deletion strains, locus YKL190W, strain CNB1, stronger effect = lower value 1 | S. cerevisiae deletion strains, locus YLR039C, strain RIC1, stronger effect = lower value 0.995 | S. cerevisiae deletion strains, locus YLR058C, strain SHM2 (second series), stronger effect = lower value 1 | S. cerevisiae deletion strains, locus YLR085C, strain ARP6, stronger effect = lower value 0.982 | S. cerevisiae deletion strains, locus YLR262C, strain YPT6, stronger effect = lower value 0.979 | S. cerevisiae deletion strains, locus YML094W, strain GIM5, stronger effect = lower value 0.968 | S. cerevisiae deletion strains, locus YMR219W, strain ESC1, stronger effect = lower value 1 | S. cerevisiae deletion strains, locus YMR263W, strain SAP30, stronger effect = lower value 1.01 | S. cerevisiae deletion strains, locus YNL128W, strain TEP1, stronger effect = lower value 0.99 | S. cerevisiae deletion strains, locus YNL153C, strain GIM3, stronger effect = lower value 0.986 | S. cerevisiae deletion strains, locus YNL298W, strain CLA4 (second series), stronger effect = lower value 1.02 | [4] 0.989 | S. cerevisiae deletion strains, locus YNR030W, strain Alg12, stronger effect = lower value 0.97 | S. cerevisiae deletion strains, locus YOL006C, strain TOP1, stronger effect = lower value 0.99 | [5] 0.933 | S. cerevisiae deletion strains, locus YPL241C, strain CIN2, stronger effect = lower value 1.1 | S. cerevisiae deletion strains, locus YPR135W, strain CTF4, stronger effect = lower value 0.942 | S. cerevisiae strains, strain wild type, stronger effect = lower value 0.993

c1cnc(N2CCN(Cc3ccc4c(c3)OCO4)CC2)nc1
inactive: [1] 0.95 | S. cerevisiae deletion strains, locus YAL040C, strain CLN3, stronger effect = lower value 0.967 | S. cerevisiae deletion strains, locus YCL061C, strain MRC1 (second series), stronger effect = lower value 0.982 | [2] 0.996 | S. cerevisiae deletion strains, locus YDR363W, strain ESC2, stronger effect = lower value 0.988 | S. cerevisiae deletion strains, locus YER002W, strain NOP16, stronger effect = lower value 0.988 | [3] 0.993 | S. cerevisiae deletion strains, locus YMR307W, strain GAS1, stronger effect = lower value 0.999 | S. cerevisiae deletion strains, locus YNL175C, strain NOP13, stronger effect = lower value 1 | S. cerevisiae deletion strains, locus YNL197C, strain WHI3, stronger effect = lower value 0.976 | S. cerevisiae deletion strains, locus YNL224C, strain SQS1, stronger effect = lower value 0.985 | [4] 0.979 | S. cerevisiae deletion strains, locus YOR083W, strain WHI5 (second series), stronger effect = lower value 0.985 | [5] 0.991
